# Laboratory results: article PMC5515408, “Sequence-specific DNA binding by MYC/MAX to low-affinity non-E-box motifs”
# The full ranking holds about 4,500 sequences; the median of “log2 normalized fluorescence” is about -0.34, and the highest 2% start at about 3.3. The list comes from a sample in which the highest values are over-represented; it also holds similar and randomly drawn sequences.
# Target: MAX:MAX (p21) (human, UniProt P61244-2 1-151)
# Assay: protein-binding microarray (anti-MAX antibody); PBM: 15 mM Tris-HCl pH 7.5, 100 mM KCl, 0.075% NP40, 7.5 mM beta-mercaptoethanol, 375 ng/ul BSA, 8 ng/ul poly(dA-dT):(dA-dT), 550 ng complex, 60 min, room tempe; high values mean tight binding
# Details: protein: recombinant; tags: 6xHis; chain copies: 2; label: 3' end of printed strand (linker) attached to glass slide; dsDNA, one strand shown
# Procedure, shortened: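 Recombinant His-tagged human MYC:MAX or MAX:MAX dimers (550 ng, expressed in E. coli) were incubated for 60 min at room temperature in Tris-KCl buffer, pH 7.5, with NP40, BSA and poly(dA-dT) competitor. The custom Agilent glass array held ~5000 unique 12-nt sequences, each spotted in triplicate and made double-stranded by primer extension. Bound protein was detected with anti-MAX and secondary antibodies and scanned at 543 nm. Binding is reported as log2 normalized fluorescence.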
# Sequence of MAX:MAX (p21) (P61244 other isoform, or with tags, fused parts or gaps): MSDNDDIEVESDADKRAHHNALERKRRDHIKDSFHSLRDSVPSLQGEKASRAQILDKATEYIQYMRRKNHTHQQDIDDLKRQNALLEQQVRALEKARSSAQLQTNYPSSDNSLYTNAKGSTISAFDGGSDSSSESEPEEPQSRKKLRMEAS
row,Sequence,binding signal
1,CCGGCTGAAAAACCGTATTAATAGCTAAGATTACTATATCGACG,-0.672 log2 normalized fluorescence
2,CCGGCGCCCACGTGGTATTAATAGCTAAGATTACTATATCGACG,3.43 log2 normalized fluorescence
3,CCGGCTGATGTCCAGTATTAATAGCTAAGATTACTATATCGACG,-0.249 log2 normalized fluorescence
4,CCGGCTGGCACGTGCTATTAATAGCTAAGATTACTATATCGACG,3.25 log2 normalized fluorescence
5,CCGGCCGACACGTCGTATTAATAGCTAAGATTACTATATCGACG,2.07 log2 normalized fluorescence
6,CCGGCTGAACCCAGGTATTAATAGCTAAGATTACTATATCGACG,-0.34 log2 normalized fluorescence
7,CCGGCTGCCACGTGGTGTTAATAGCTAAGATTACTATATCGACG,3.07 log2 normalized fluorescence
8,CCGGCTGAAGGATTGTATTAATAGCTAAGATTACTATATCGACG,-0.589 log2 normalized fluorescence
9,CCGGCTGAAGAGTGGTATTAATAGCTAAGATTACTATATCGACG,0.0783 log2 normalized fluorescence
10,CCGGCTAACGCGTGGTATTAATAGCTAAGATTACTATATCGACG,3.26 log2 normalized fluorescence
11,CCGGCAGACACGAGGTATTAATAGCTAAGATTACTATATCGACG,3.44 log2 normalized fluorescence
12,CCGGCTTACACATGGTATTAATAGCTAAGATTACTATATCGACG,3.16 log2 normalized fluorescence
13,CCGGCGAGCACGTGGTATTAATAGCTAAGATTACTATATCGACG,3 log2 normalized fluorescence
14,CCGGCTTACACGTGTTATTAATAGCTAAGATTACTATATCGACG,3.4 log2 normalized fluorescence
15,CCGGCGAACACGTAGTATTAATAGCTAAGATTACTATATCGACG,2.25 log2 normalized fluorescence
16,CCGGCAGACACGTGATCTTAATAGCTAAGATTACTATATCGACG,3.05 log2 normalized fluorescence
17,CCGGCTGACACGTGCCATTAATAGCTAAGATTACTATATCGACG,3 log2 normalized fluorescence
18,CCGGCTGACACGTGTCTTTAATAGCTAAGATTACTATATCGACG,3.41 log2 normalized fluorescence
19,CCGGCTGATTACGTGTATTAATAGCTAAGATTACTATATCGACG,0.238 log2 normalized fluorescence
20,CCGGCCGACACGCGGTATTAATAGCTAAGATTACTATATCGACG,2.86 log2 normalized fluorescence
21,CCGGCACCCACGTGGTATTAATAGCTAAGATTACTATATCGACG,3.35 log2 normalized fluorescence
22,CCGGCTAACACGTGCTTTTAATAGCTAAGATTACTATATCGACG,3.33 log2 normalized fluorescence
23,CCGGCTGACACGTGCTATTAATAGCTAAGATTACTATATCGACG,3.17 log2 normalized fluorescence
24,CCGGCTCACACGTGATATTAATAGCTAAGATTACTATATCGACG,3.31 log2 normalized fluorescence
25,CCGGCTGACACGTGAGATTAATAGCTAAGATTACTATATCGACG,3.29 log2 normalized fluorescence
26,CCGGCTCACACGAGGTTTTAATAGCTAAGATTACTATATCGACG,3.32 log2 normalized fluorescence
27,CCGGCTTACGCGTGGTATTAATAGCTAAGATTACTATATCGACG,3.27 log2 normalized fluorescence
28,CCGGCTGATGGTCTGTATTAATAGCTAAGATTACTATATCGACG,0.348 log2 normalized fluorescence

row,Sequence,binding signal
1,CCGGCTGACACGTTGTCTTAATAGCTAAGATTACTATATCGACG,3.12 log2 normalized fluorescence
2,CCGGCTGACATTCAGTATTAATAGCTAAGATTACTATATCGACG,0.265 log2 normalized fluorescence
3,CCGGCTGACACAGGGTATTAATAGCTAAGATTACTATATCGACG,0.747 log2 normalized fluorescence
4,CCGGCTAACACGAGGTATTAATAGCTAAGATTACTATATCGACG,3.28 log2 normalized fluorescence
5,CCGGCTGACACGTTTAATTAATAGCTAAGATTACTATATCGACG,2.59 log2 normalized fluorescence
6,CCGGCTGAGACGTGGGATTAATAGCTAAGATTACTATATCGACG,0.979 log2 normalized fluorescence
7,CCGGCTGTCACGTGGTATTAATAGCTAAGATTACTATATCGACG,3.12 log2 normalized fluorescence
8,CCGGCTGACACGTGCGTTTAATAGCTAAGATTACTATATCGACG,3.25 log2 normalized fluorescence
9,CCGGCTGAGTTACGGTATTAATAGCTAAGATTACTATATCGACG,-0.516 log2 normalized fluorescence
10,CCGGCTGAGGAACCGTATTAATAGCTAAGATTACTATATCGACG,-0.709 log2 normalized fluorescence
11,CCGGCGGGCACGTGGTCTTAATAGCTAAGATTACTATATCGACG,3.13 log2 normalized fluorescence
12,CCGGCTGAACGTACGTATTAATAGCTAAGATTACTATATCGACG,-0.307 log2 normalized fluorescence
13,CCGGCTGATGAACAGTATTAATAGCTAAGATTACTATATCGACG,-0.468 log2 normalized fluorescence
14,CCGGCAGACACTTAGTATTAATAGCTAAGATTACTATATCGACG,0.466 log2 normalized fluorescence
15,CCGGCTGAAGCGGGGTATTAATAGCTAAGATTACTATATCGACG,0.358 log2 normalized fluorescence
16,CCGGCGGACTCGTGGTATTAATAGCTAAGATTACTATATCGACG,3.3 log2 normalized fluorescence
17,CCGGCTTACACGTGGGATTAATAGCTAAGATTACTATATCGACG,3.12 log2 normalized fluorescence
18,CCGGCTAACACGTGGAATTAATAGCTAAGATTACTATATCGACG,3.35 log2 normalized fluorescence
19,CCGGCATCCACGTGGTATTAATAGCTAAGATTACTATATCGACG,3.28 log2 normalized fluorescence
20,CCGGCTGAGACACTGTATTAATAGCTAAGATTACTATATCGACG,-0.484 log2 normalized fluorescence
21,CCGGCTTACACGTGGAATTAATAGCTAAGATTACTATATCGACG,3.37 log2 normalized fluorescence
22,CCGGCTTACACGTGGTTTTAATAGCTAAGATTACTATATCGACG,3.22 log2 normalized fluorescence
23,CCGGCTATCACGTGGTATTAATAGCTAAGATTACTATATCGACG,3.15 log2 normalized fluorescence
24,CCGGCTGACTGTACGTATTAATAGCTAAGATTACTATATCGACG,-0.112 log2 normalized fluorescence
25,CCGGCTGACACGTTACATTAATAGCTAAGATTACTATATCGACG,3.06 log2 normalized fluorescence
26,CCGGCTGAATGGGCGTATTAATAGCTAAGATTACTATATCGACG,0.274 log2 normalized fluorescence
27,CCGGCTGCCACGTGTTATTAATAGCTAAGATTACTATATCGACG,3.28 log2 normalized fluorescence
